Several values for one entry are separate records, joined by “and”; a condition that tells them apart may be missing. Equal values may be shown once. About 83,000 compounds went through this panel and 20% of them were active in at least one assay; those are over-represented in the sample as a whole.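 Percent growth is the endpoint: 0 to 100 indicates growth inhibition (40 means 60% inhibition), 0 means no net growth, and negative values indicate cell death.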 A number with no mark means an inactive call. Activity calls are given as the source filed them. How the source made its calls: active means growth percent below 10; inactive means the rest.
These molecules were tested on MDA-MB-468 breast (assay: NCI-60 one-dose screen, 48 h (100 = growth as untreated, 0 = no growth, -100 = all killed)). Details: 10 µM unless noted.

| SMILES | growth |
| --- | --- |
| COc1ccc(-c2nsc3c2NC(=O)CC3c2ccc3c(c2)OCO3)cc1 (stereo not given) | 10.3% |
| Cc1ccc(C)n1-c1ccsc1C(=O)NNC(=O)C(Cl)Cl | 103% |
| CCC[S@@](=O)c1ccc2nc(NC(=O)OC)[nH]c2c1 | 68.5% |
| COc1ccc(/C=C2/SC(=Nc3c(C)nn(-c4ccccc4)c3N)NC2=O)cc1 | 7.17% (active) |
| C=C(C)[C@@H]1CC[C@]2(C(=O)O)CC[C@]3(C)[C@H](CC[C@@H]4[C@@]5(C)C/C(=C/c6ccccn6)C(=O)C(C)(C)[C@@H]5CC[C@]43C)[C@@H]12 | 9.64% (active) |
| COC(=O)c1n[nH]c2ccc3nc(-c4cn[nH]c4C(F)(F)F)c4c(c3c12)CCCC4 | 73.8% |
| COc1cc2c(c(OC)c1OC)CCC(c1cccc(C(=O)Nc3ccc(C#N)cc3)c1)O2 (stereo not given) | 46.4% |
| COc1ccc(C(=O)c2cc(OC)c(C)c(OC)c2)cc1OC(=O)CCl | 38.3% |
| C#CCOc1cccc(Nc2ncnc3cc(NC(=O)CCl)ccc23)c1 | -52.5% (active) |
| CC(C)(C)c1cc(/C=N\NC(=O)/C=C/C=C/c2ccc3c(c2)OCO3)c(O)c(C(C)(C)C)c1 | 70.7% |
| O=C(Nc1nc2ccc([N+](=O)[O-])cc2s1)Nc1ccccc1Br | 33.2% |
| COc1cc(C(=O)/C=C/c2c(-c3cccs3)nc3sccn23)cc(OC)c1OC | -49.5% (active) |
| COc1ccccc1-n1c(-c2sc(NC(C)=O)nc2C)n[nH]c1=S | 124% |
| COc1ccc(-c2nc(-c3nc4ccc(F)cc4[nH]3)cc3c2[nH]c2ccccc23)cc1 | 40% |
| Cc1cc(OI)c(C(C)C)cc1-c1cc(C(C)C)c(OI)cc1C | 108% |
| CCCCC(O)Cn1ncc(C(=O)OCC)c1NC(=O)NCc1ccccc1C(F)(F)F (stereo not given) | 98.7% |
| NC(=O)NNC(=O)c1ccccc1 | 110% |
| COc1cc(-c2cnc3nonc3n2)c(OC)c2c1OCO2 | 83.5% |
| NS(=O)(=O)c1ccc(N/C=C/C(=O)c2cc3ccccc3oc2=O)cc1 | 90.4% |
| Cc1nc2cccc(NCc3ccc(C(=O)NO)cc3)c2c(=O)n1-c1ccccc1 | -15.3% (active) |

| SMILES | growth |
| --- | --- |
| Cc1cc(/C=C/c2ccc3cc(N(C)C)ccc3[n+]2C)c(C)n1-c1ccccc1 | -81.9% (active) |
| NS(=O)(=O)c1ccc(-n2cc(CN3CCNCC3)nn2)cc1 | -22.4% (active) |
| C=C1C(=O)O[C@H]2[C@H]1CC/C(COC(=O)/C=C/c1cccnc1)=C\CC[C@@]1(C)O[C@@H]21 | 10.9% |
| CCO/C=N/C1=C(C#N)C(c2ccc(Cl)cc2)c2sc3c(C)cccc3c2O1 (stereo not given) | -3.01% (active) |
| CC/C(=C(/CC)c1ccc(O)cc1)c1ccc(O)cc1 | 35.2% |
| CC(=O)Nc1ccc(-c2ccc3c(c2)NC(=O)/C3=C\c2ccc[nH]2)cc1 | -7.08% (active) |
| Cc1nc2cc(Nc3nc(Nc4ccc(F)cc4)nc(N4CCCC4)n3)ccc2n1Cc1ccccc1 | -63.3% (active) |
| Nc1ccc(-c2nnc(SCc3ccc(O)c4ncccc34)o2)cc1 | -20.7% (active) |
| Cn1cc(-c2csc(-c3c[nH]c4ncccc34)n2)c2cc(F)cnc21 | -16% (active) |
| CCc1ccc(Oc2c(-c3ccc(OCc4ccc(Cl)cc4)cc3O)n[nH]c2C(F)(F)F)cc1 | 13.1% |
| COC(=O)CCC1=C(C)C2=NC1=CC1=NC(=CC3=NC(=Cc4[nH]c(/c(=C(/C)O)c4C)=C2)C(C(C)=O)=C3C)C(C)=C1CCC(=O)OC | 108% |
| O=C(CC(=O)c1ccccc1F)Nc1ccc([N+](=O)[O-])cc1 | 90.9% |
| O=C(CSc1nc2ccc([N+](=O)[O-])cc2[nH]1)Nc1ccc([N+](=O)[O-])cc1 | -12.4% (active) |
| O=c1c2cc(-c3ccccc3)sc2nc2sc(-c3ccccc3)nn12 | 101% |
| CCCCN1CCCCn2c1nc1c2c(=O)n(C)c(=O)n1C | 102% |
| COc1ccc2c(CCC(c3ccccc3)c3ccccc3)c3[n+](cc2c1OC)CCc1cc2c(cc1-3)OCO2 | -29.9% (active) |
| O=C1Nc2ccc(Br)cc2C1=O | 109% |
| Cc1cc(C)c(N)c(Br)c1 | 104% and 107% |
| C=C1C(=O)O[C@H]2[C@H]1CC/C(COC(=O)/C=C\C(=O)O)=C\CC[C@@]1(C)O[C@@H]21 | 110% |
| COc1cc(Nc2nc3ccccc3cc2C(=O)Nc2ccc(F)c(F)c2)cc(OC)c1OC | 4.15% (active) |
